Source: PubChem BioAssay (NCI)
The panel holds about 83,000 compounds, 20% with a hit somewhere; the sample as a whole holds those more often.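 Step 1: grow cells in 96-well plates. Step 2: add test compound at a single concentration. Step 3: incubate 48 h. Step 4: record percent growth.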 Values without a mark were called inactive. Activity calls are given as the source filed them. Rule for the calls: active = growth percent below 10; inactive = the rest.

How the values were obtained:
Test in all cases: NCI-60 one-dose screen, 48 h (100 = growth as untreated, 0 = no growth, -100 = all killed)
Conditions in all cases: 10 µM unless noted
[1] = tested on: HCT-15 colon
[2] = tested on: HT29 colon
[3] = tested on: SNB-75 CNS
[4] = tested on: SNB-19 CNS
[5] = tested on: PC-3 prostate
[6] = tested on: SK-MEL-5 melanoma
[7] = tested on: UACC-62 melanoma
[8] = tested on: LOX IMVI melanoma
[9] = tested on: SK-MEL-28 melanoma
[10] = tested on: SK-MEL-2 melanoma
[11] = tested on: EKVX NSCLC
[12] = tested on: UO-31 renal
[13] = tested on: TK-10 renal
[14] = tested on: ACHN renal
[15] = tested on: CAKI-1 renal
[16] = tested on: A498 renal
[17] = tested on: CCRF-CEM leukemia
[18] = tested on: MOLT-4 leukemia
[19] = tested on: SN12C renal

SMILES | growth [1] | growth [2] | growth [3] | growth [4] [%] | growth [5] [%] | growth [6] | growth [7] | growth [8] | growth [9] | growth [10] [%] | growth [11] [%] | growth [12] | growth [13] [%] | growth [14] | growth [15] | growth [16] | growth [17] | growth [18] | growth [19] [%]
C=CC(=O)Nc1cccc(-c2nc(SC)nc(NCc3ccccc3)c2C#N)c1 | 58.4% | 62.2% | 19.6% | 54.8 | 74.8 | 74% | 61% | 65.8% | 82.4% | 60.8 | 44 | 31.1% | 69.1 | 50.6% | 40.5% | -1.24% (active) | 60.3% | 49.1% | 
COc1cccc(-c2nc3sccn3c2-c2ccnc(NCCNS(=O)(=O)c3ccccc3)c2)c1 | 11.8% | 23.6% | 15.2% | 51.6 | 11.3 | -39.3% (active) | -31.3% (active) | 24% | 50% | 30.1 | 29.8 | 5.71% (active) | 55.5 | 10.4% | 9.12% (active) | 44.2% | 10.1% | 12% | 28.9
O=C(N=Nc1c(O)[nH]c2ccccc12)c1cc(-c2ccccc2)on1 | 102% | 104% | 53.7% | 100 | 101 | 100% | 99.6% | 95.9% | 108% | 108 | 92 | 85.4% | 123 | 97.2% | 86.7% | 103% | 107% | 104% | 
COc1ccc(-c2nc3ccc(-c4nc5ccc(N6CCN(c7ccc(F)cc7)CC6)cc5[nH]4)cc3[nH]2)cc1OC | 44.7% | 44.3% | 64.3% | 117 | 62.7 | 65.6% | 60.6% |  | 90.6% | 109 | 99.6 | 89% | 133 | 62.3% | 84.6% | 98.3% | 20.9% | 27.9% | 80.7
COc1cc(CNc2oc(-c3ccccc3)c(-c3ccccc3)c2C#N)cc(CN2CCN(C)CC2)c1O | -55.9% (active) | 5.27% (active) | 52.4% | 83.3 | 57.6 | 49.8% | 91.1% | -74.6% (active) | -38.4% (active) | 82.4 | 65.6 | 51.5% | 91.9 | 65.7% | 66% | -7.97% (active) | 45.6% | -13.7% (active) | 77.4
CC(=O)O[C@H]1CC[C@]2(C)[C@H]3CC=C4[C@@H]5CC(C)(C)CC[C@]5(C(=O)NCCNCCNCCN)CC[C@@]4(C)[C@]3(C)CC[C@H]2C1(C)C | -74.8% (active) | -47.7% (active) | 71% | 92.6 | 38.9 | 90.7% | 93.9% | -98.9% (active) | 93.1% | 96.9 | 81.9 | 79.1% | 97.2 | -25.4% (active) | 77.8% | 54.6% | -9.21% (active) | -13% (active) | 89.5
N#CCCN=Nc1c(O)[nH]c2ccc([N+](=O)[O-])cc12 | 102% | 101% | 70.5% | 100 | 99.7 | 99.2% | 93.2% | 90.3% | 112% | 95.6 | 91.3 | 76.9% | 108 | 96.3% | 86.1% | 94.3% | 103% | 100% | 98.7
COc1cc(/C=C/c2cc(O)c3cc(C(C)=O)c(=O)oc3c2)cc2c1O[C@]1(C)CC[C@@H](O)C(C)(C)[C@H]1C2 | 14.4% | 60.5% | -8.02% (active) | 48.1 | 27.4 | -96.8% (active) | -11.7% (active) | 18.8% | -0.116% (active) | 50.1 | 59.3 | -42.8% (active) | 97.9 | 40.9% | 29.8% | -51.5% (active) | 22.1% | -5.7% (active) | 64.7
CSc1nc(-c2cccc(NC(=O)CCl)c2)c(C#N)c(=O)n1C | 11% | -33.7% (active) | 54% | 86.6 | 77.5 | 79.4% | 60.4% |  | 87.3% | 70.9 | 70.8 | -53.2% (active) | 117 | 73.9% | 83.7% | 90.2% | -16.5% (active) | 14% | 81
C=CC(=O)Nc1cccc(-c2nc(SC)nc(Nc3ccccc3OC)c2C#N)c1 | 16.9% | 2.25% (active) | 24.4% | 74.5 | 31.9 | 66.7% | 75% | 16.9% | 50.8% | 73.9 | 63.7 | 19.2% | 36.1 | 37.7% | 56.6% |  | 40.8% | 33.4% | 
O=S(=O)(Nc1ccc(Cl)c(F)c1)c1ccc(-c2cnc(C3CC3)o2)cc1 | 21.1% | -6.67% (active) | -7.32% (active) | 44.9 | 29.9 | 17.4% | 24.8% | 40.3% | 58.5% | 31.9 | 34.4 | 48.6% | 45.5 | 47.5% | 32.1% |  | 19.9% | 28.6% | 47.6
CSc1nc(NCc2ccccc2)c(C#N)c(-c2cccc([N+](=O)[O-])c2)n1 | 95.9% | 103% | 68.2% | 94.9 | 94.5 | 100% | 79% | 92.1% | 102% | 102 | 85.4 | 78.3% | 124 | 95.6% | 75.4% | 66.1% | 99.7% | 103% | 
COc1ccc(-c2cc(C(=O)N=Nc3c(O)[nH]c4ccc(Br)cc34)no2)cc1 | 100% | 100% | 66.1% | 92 | 95.8 | 97.4% | 101% | 96% | 113% | 97.6 | 94.4 | 77.6% | 124 | 98.2% | 84.1% | 99.6% | 102% | 101% | 93.6
CON1C(=O)CC[C@]2(C)[C@H]3CC[C@@H]4C([C@@]5(C)CCC(=O)O5)CC[C@@]4(C)[C@]3(C)CC[C@H]2C1(C)C (some centres undefined) | 99.8% | 94.6% | 71.5% | 96.5 | 87.4 | 98.4% | 87.2% | 95.1% | 107% | 94.6 | 93.3 | 94.4% | 97.8 | 96.6% | 75.7% | 99.6% |  | 90.6% | 95.2
O=S(=O)(Nc1ccc(I)cc1F)c1ccc(-c2cnc(C3CC3)o2)cc1 | 25.5% | 15.9% | 15.4% | 62.8 | 68 | 62.8% | 32.8% | 52.5% | 61.7% | 40.7 | 68.5 | 70.1% | 88.6 | 77.2% | 40.9% | -10% (active) | 61.1% | 37.5% | 71.5
CC(C)C1=C[C@@]23CC[C@@H]4[C@](C)(CCC[C@@]4(C)C(=O)N4CCCNCC4)[C@H]2C[C@@H]1[C@H]1C(=O)CCC(=O)[C@H]13 | 97.5% | 108% | 63.5% | 99.5 | 93 | 97.7% | 98.2% | 92.1% | 109% |  | 95.2 | 79.2% | 104 | 92.1% | 81.1% | 97% | 101% | 96.5% | 102
